Unmarked numbers belong to inactive results. Inconclusive results are not listed. Activity calls are given as the source filed them. Unless noted, the call rests on the fitted dose curve.

The text below walks through data of PubChem BioAssay (Tox21).

Experiment [1] in a line: Nuclear factor erythroid 2-related factor 2/antioxidant responsive element (Nrf2/ARE) small molecule agonists: qHTS cell viability counter screen in human keratinocytes (AID 1919968; active means well fitted curve in the direction sought with a large enough effect in the repeat runs; an effect the other way counts as inactive or inconclusive; further: nearly all actives have a fitted effect of over 55% in size; further: potency means the concentration at half of the fitted maximal effect). The gist of the method: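 KeratinoSens cells (HaCaT keratinocytes stably carrying an ARE-luciferase reporter) were seeded at 1,500 cells/well and rested 5 h at 37 C/5% CO2. They were then exposed to compounds in DMSO for 23 h. Viability was read by CellTiter-Fluor fluorescence after 1 h.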
(In qHTS, concentration-response curves come from the screen itself.)

A short description of experiment [2]: Nuclear factor erythroid 2-related factor 2/antioxidant responsive element (Nrf2/ARE) small molecule agonists: luciferase reporter gene qHTS assay in human keratinocytes (AID 1919969). Further: nearly all actives have a fitted effect of over 35% in size. Further: potency means the concentration at half of the fitted maximal effect. Background: Reporter assays use an easily measured gene product as a stand-in for the process of interest.
The nature of experiment [3]: G protein-coupled receptor (GPCR) small molecule agonists, calcium flux assay: HEK293 wild type cell line counter screen (AID 1920065). Further: potency means the concentration at half of the fitted maximal effect. The gist of the method: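 Cells were plated and cultured 18 h at 37 C/5% CO2, then loaded with calcium dye for 1 h at 37 C. Compounds in DMSO were pin-transferred in agonist mode, and fluorescence (Ex/Em 480/540) was read kinetically for 3 min at 1 s intervals.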
For orientation: Calcium assays in cells follow changes in intracellular calcium, usually with a dye or a luminescent sensor.

Experiment [4] is described as follows: p53 small molecule agonists, cell-based qHTS assay with human liver microsomes (AID 1963577). The gist of the method:
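p53RE-bla reporter cells were pre-incubated 5 h at 37 C, then treated with compounds plus human liver microsomes (0.5 mg/mL final) and NADPH (0.5 mg/mL final) for 16 h at 37 C. Beta-lactamase activity was read by LiveBLAzer fluorescence after 2 h at room temperature.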

Experiment [5] is described as follows: p53 small molecule agonists, cell-based qHTS assay with rat liver microsomes (AID 1963578). In a few lines: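 p53RE-bla cells were exposed to compounds together with rat liver microsomes (0.5 mg/mL final) and NADPH (0.5 mg/mL final) for 16 h at 37 C, then read by LiveBLAzer beta-lactamase fluorescence after 2 h at room temperature.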
The nature of experiment [6]: p53 small molecule agonists, cell-based qHTS assay with human liver microsomes: qHTS cell viability counter screen (AID 1963579). Further: nearly all actives have a fitted effect of over 45% in size. Further: potency means the concentration at half of the fitted maximal effect. The gist of the method:
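p53RE-bla cells (4,000/well) were pre-incubated 5 h at 37 C, then given compounds in DMSO plus human liver microsomes (0.5 mg/mL final) and NADPH (0.5 mg/mL final) for 16 h at 37 C. Viability was read by CellTiter-Glo luminescence.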

Experiment [7] is described as follows: p53 small molecule agonists, cell-based qHTS assay (AID 1963582; active means well fitted activation curve with a large enough effect in the signal ratio in the repeat runs, not every such curve was filed as active; the % refers to the signal ratio). In a few lines: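 p53RE-bla beta-lactamase reporter cells rested 5 h at 37 C/5% CO2, then received compounds in DMSO by pin transfer and were incubated 16 h at 37 C. LiveBLAzer B/G FRET substrate was loaded for 2 h at room temperature before fluorescence reading.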
In experiment [8] the target is 5-hydroxytryptamine receptor 2A (Homo sapiens) (UniProt P28223). Description: 5-hydroxytryptamine receptor 2A (HTR2A) small molecule antagonists, cell-based qHTS assay (AID 1963586). Further: nearly all actives have a fitted effect of over 45% in size. In a few lines:
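Antagonist-mode intracellular calcium assay: DOI (4 nM) added after 5 min compound pre-incubation at room temperature to dye-loaded HTR2A-CHO cells. Fluorescence followed for 3 min, sampled every second.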

The target is the same in experiment [9]. Description: 5-hydroxytryptamine receptor 2A (HTR2A) small molecule agonists, cell-based qHTS assay (AID 1963587). Further: nearly all actives have a fitted effect of over 30% in size. In a few lines:
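CHO cells stably expressing human HTR2A, plated 18 h, loaded with calcium dye 1 h at 37 C. Agonist mode: compounds added and intracellular calcium fluorescence recorded kinetically for 2 min at 1 sec intervals.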

Experiment [10] deals with Muscarinic acetylcholine receptor M1 (Homo sapiens) (UniProt P11229). The experiment is described as follows: Cholinergic receptor muscarinic 1 (CHRM1) small molecule antagonists, cell-based qHTS assay (AID 1963588). Further: nearly all actives have a fitted effect of over 40% in size. Further: potency means the concentration at half of the fitted maximal effect. The gist of the method: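 CHRM1-CHO calcium-flux assay, antagonist mode. Cells were seeded 18 h, dye-loaded 1 h at 37 C and given compound for 5 min at RT, then acetylcholine was added at 50nM. FDSS fluorescence was read 3 min; 15 concentrations, three runs.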

For experiment [11] the target is unchanged. The experiment is described as follows: Cholinergic receptor muscarinic 1 (CHRM1) small molecule agonists, cell-based qHTS assay (AID 1963589). Further: nearly all actives have a fitted effect of over 35% in size. The gist of the method:
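CHO cells stably expressing human CHRM1, seeded 18 h at 37 C/5% CO2, dye-loaded 1 h at 37 C, then given compound in agonist mode; intracellular calcium fluorescence read kinetically at 1 s intervals. Fifteen concentrations, three independent runs.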

Experiment [12] addresses Beta-2 adrenergic receptor (Homo sapiens) (UniProt P07550). The experiment is described as follows: Adrenergic beta2 receptor (ADRB2) small molecule antagonists, cell-based qHTS assay (AID 1963592). Further: series mostly up to about 92 µM; nearly all actives have a fitted effect of over 50% in size. The gist of the method: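 Cells (CHO, stable ADRB2 overexpression) incubated 18-20hr at 37C; compounds added from DMSO; agonist mix (1nM isoproterenol, 100uM IBMX, 25uM Ro-20-1724) added; 0.5hr RT; d2-cAMP and anti-cAMP-cryptate added; 1hr RT; 665/615 nm read.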

The target of experiment [13] is D(2) dopamine receptor (Homo sapiens) (UniProt P14416). Description: Dopamine D2 receptor (DRD2) small molecule agonists, cell-based qHTS assay (AID 1963594). Further: nearly all actives have a fitted effect of over 35% in size. In a few lines: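 HEK293 cells stably expressing human DRD2, pre-treated with PDE inhibitor Ro20-1724 (0.1 mM final) and compound 10 min at room temperature, then stimulated with NKH477 (200nM […]) for 30 min. cAMP read by HTRF (665/620 nm).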

For experiment [14] the target is unchanged. Description: Dopamine D2 receptor (DRD2) small molecule antagonists, cell-based qHTS assay (AID 1963595; active means well fitted inhibition curve with a large enough effect in the signal ratio in the repeat runs, with a control signal flat; the % refers to the signal ratio). The gist of the method:
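HEK293 cells stably expressing DRD2 were preincubated with 0.1 mM Ro20-1724, then with compound for 10 min at room temperature. Cells were stimulated with 200 nM NKH477 plus 12 nM quinpirole for 30 min, and cAMP was read by HTRF.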

Experiment [15] concerns the target KiSS-1 receptor (Homo sapiens) (UniProt Q969F8). The experiment is described as follows: Human kisspeptin (KISS1R) small molecule agonists, calcium flux assay in KISS1R-HEK293 cells (AID 1920064; active means well fitted curve in the direction sought with a large enough effect in the repeat runs; an effect the other way counts as inactive or inconclusive). The gist of the method: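 HEK293 cells stably expressing human KISS1R were plated 18 h at 37 °C, loaded with calcium dye for 1 h at 37 °C, then given compound by pin tool. Fluorescence (Ex/Em 480/540) was read kinetically for 3 min.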

A short description of experiment [16]: p53 small molecule agonists, cell-based qHTS assay with rat liver microsomes: qHTS cell viability counter screen (AID 1963580). Further: nearly all actives have a fitted effect of over 45% in size. The gist of the method:
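p53RE-bla HCT-116 cells were exposed 16 h at 37 C to compounds with rat liver microsomes (0.5 mg/mL) and NADPH (0.5 mg/mL). Viability was measured in the same wells as ATP content by CellTiter-Glo luminescence.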

Experiment [17] is described as follows: p53 small molecule agonists, cell-based qHTS assay: qHTS cell viability counter screen (AID 1963581). Further: nearly all actives have a fitted effect of over 45% in size. The gist of the method: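 p53RE-bla HCT-116 cells were exposed to compounds for 16 h at 37 C; after the beta-lactamase FRET read in the same wells, CellTiter-Glo was added and luminescence (intracellular ATP) read after 30 min at room temperature.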
Experiment [18] in a line: cAMP Responsive Elements (CRE) small molecule agonists, cell-based qHTS assay (AID 1963590). The gist of the method: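 CRE-bla HEK 293T cells in DMEM with 10% dialyzed FBS, NEAA, pyruvate and 25 mM HEPES were plated 18 h at 37 C/5% CO2, then exposed to compounds in DMSO for 3 h before LiveBLAzer B/G FRET substrate addition.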
A short description of experiment [19]: cAMP Responsive Elements (CRE) small molecule antagonists, cell-based qHTS assay (AID 1963591; active means well fitted inhibition curve with a large enough effect in the signal ratio in the repeat runs, not every such curve was filed as active; the % refers to the signal ratio). In a few lines:
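CRE-bla HEK293T cells were plated 18 h at 37 °C/5% CO2, pinned with compound in DMSO, then stimulated with NKH477 at 0.25 uM final for 3 h. LiveBLAzer B/G FRET substrate was added and plates incubated 2 h at room temperature.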

For experiment [20], the target named is Beta-2 adrenergic receptor (Homo sapiens) (UniProt P07550). The experiment is described as follows: Adrenergic beta2 receptor (ADRB2) small molecule agonists, cell-based qHTS assay (AID 1963593).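 Further: CHO cells stably overexpressing human ADRB2.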 In a few lines:
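CHO cells stably over-expressing ADRB2 were plated overnight at 37C, then dosed with compounds plus a stimulation mix containing 100uM IBMX and 25uM Ro-20-1724 for 0.5hr at room temperature. cAMP was measured by HTRF competition, 1hr.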

Sequence of 5-hydroxytryptamine receptor 2A (Homo sapiens) (P28223 whole entry, looked up): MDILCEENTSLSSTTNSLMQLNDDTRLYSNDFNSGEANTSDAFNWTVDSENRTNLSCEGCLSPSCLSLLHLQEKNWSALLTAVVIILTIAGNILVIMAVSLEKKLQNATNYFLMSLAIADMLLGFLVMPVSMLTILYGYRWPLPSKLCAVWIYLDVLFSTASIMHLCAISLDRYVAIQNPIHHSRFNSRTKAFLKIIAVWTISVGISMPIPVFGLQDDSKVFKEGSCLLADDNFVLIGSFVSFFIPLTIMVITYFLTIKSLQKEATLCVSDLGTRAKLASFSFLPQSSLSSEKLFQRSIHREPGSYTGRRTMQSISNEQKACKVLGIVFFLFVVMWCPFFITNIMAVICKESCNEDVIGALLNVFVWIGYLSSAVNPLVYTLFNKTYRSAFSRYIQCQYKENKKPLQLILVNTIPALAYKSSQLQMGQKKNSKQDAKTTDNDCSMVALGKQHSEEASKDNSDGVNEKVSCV
Sequence of D(2) dopamine receptor (Homo sapiens) (P14416 whole entry, looked up): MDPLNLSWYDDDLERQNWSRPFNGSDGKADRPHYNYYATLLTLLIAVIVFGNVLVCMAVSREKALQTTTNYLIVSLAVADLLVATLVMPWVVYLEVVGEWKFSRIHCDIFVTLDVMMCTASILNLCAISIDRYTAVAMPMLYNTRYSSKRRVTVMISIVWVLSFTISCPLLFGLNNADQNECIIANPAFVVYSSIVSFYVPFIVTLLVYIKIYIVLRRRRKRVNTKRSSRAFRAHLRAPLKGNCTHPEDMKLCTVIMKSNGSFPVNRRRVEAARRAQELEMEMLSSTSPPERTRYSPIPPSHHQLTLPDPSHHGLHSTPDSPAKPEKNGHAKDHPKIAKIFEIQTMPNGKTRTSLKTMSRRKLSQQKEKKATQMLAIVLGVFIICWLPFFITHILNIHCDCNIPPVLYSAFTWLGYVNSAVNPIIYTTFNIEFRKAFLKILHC
Sequence of KiSS-1 receptor (Homo sapiens) (Q969F8 whole entry, looked up): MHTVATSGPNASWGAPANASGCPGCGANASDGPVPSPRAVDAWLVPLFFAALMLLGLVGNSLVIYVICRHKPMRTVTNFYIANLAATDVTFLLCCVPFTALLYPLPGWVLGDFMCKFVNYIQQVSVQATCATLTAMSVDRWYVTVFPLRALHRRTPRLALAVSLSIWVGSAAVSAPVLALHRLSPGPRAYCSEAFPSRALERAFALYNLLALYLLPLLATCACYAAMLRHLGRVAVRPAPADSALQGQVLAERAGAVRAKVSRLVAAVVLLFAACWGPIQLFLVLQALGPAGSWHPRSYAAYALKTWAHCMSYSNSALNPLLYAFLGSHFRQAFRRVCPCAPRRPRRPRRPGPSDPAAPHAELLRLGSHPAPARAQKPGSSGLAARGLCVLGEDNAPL
Sequence of Beta-2 adrenergic receptor (Homo sapiens) (P07550 whole entry, looked up): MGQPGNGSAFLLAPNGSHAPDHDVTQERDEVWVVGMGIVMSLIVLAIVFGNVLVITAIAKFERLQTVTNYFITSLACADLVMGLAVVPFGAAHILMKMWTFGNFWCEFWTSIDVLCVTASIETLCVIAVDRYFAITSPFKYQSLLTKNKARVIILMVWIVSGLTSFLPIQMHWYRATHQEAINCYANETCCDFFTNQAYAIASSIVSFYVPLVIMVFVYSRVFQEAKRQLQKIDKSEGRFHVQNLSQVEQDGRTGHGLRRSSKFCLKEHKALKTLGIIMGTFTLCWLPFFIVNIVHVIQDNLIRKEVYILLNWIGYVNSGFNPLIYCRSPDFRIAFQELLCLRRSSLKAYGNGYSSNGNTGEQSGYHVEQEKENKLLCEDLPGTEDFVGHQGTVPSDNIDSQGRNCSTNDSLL
Sequence of Muscarinic acetylcholine receptor M1 (Homo sapiens) (P11229 whole entry, looked up): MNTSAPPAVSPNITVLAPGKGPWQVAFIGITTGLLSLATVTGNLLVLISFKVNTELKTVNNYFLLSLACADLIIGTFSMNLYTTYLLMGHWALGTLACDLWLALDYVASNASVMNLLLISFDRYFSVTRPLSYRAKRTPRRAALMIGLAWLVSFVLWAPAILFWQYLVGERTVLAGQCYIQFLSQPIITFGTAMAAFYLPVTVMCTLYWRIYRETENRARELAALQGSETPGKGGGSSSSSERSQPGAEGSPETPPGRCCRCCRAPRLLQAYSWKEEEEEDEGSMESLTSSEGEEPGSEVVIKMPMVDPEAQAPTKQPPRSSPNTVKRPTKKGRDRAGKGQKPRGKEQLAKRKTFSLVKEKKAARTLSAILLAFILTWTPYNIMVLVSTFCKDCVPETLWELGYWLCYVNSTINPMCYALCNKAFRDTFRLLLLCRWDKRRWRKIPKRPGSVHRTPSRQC

As to `N#CC(C#N)=NNc1cccc(Cl)c1`, the Potency in experiment [1] is 8.63 µM (active); in [2] it was 7.7 µM (active); in [3], 2.45 µM (active); in experiment [6], 5.13 µM (active). In addition, the Potency entry in experiment [4], in experiment [5], in experiment [7], in experiment [8], in experiment [9] and in experiment [10] was “inactive” throughout. Further, the Potency entry in experiment [11], in experiment [12], in [13] and in experiment [14] was “inactive” each time.

With `Fc1cccc(Cl)c1CCl`, the Potency entry in [1], in experiment [2], in experiment [15], in experiment [3], in experiment [6] and in experiment [16] was “inactive” in each case. In addition, the Potency result in experiment [17], in experiment [8], in [9], in experiment [10], in [11] and in [18] was “inactive” throughout. In addition, the Potency entry in experiment [19], in experiment [12] and in experiment [14] was “inactive” each time.

With `O.O.O.O=C([O-])[C@H]([O-])[C@@H]([O-])C(=O)[O-].O=C([O-])[C@H]([O-])[C@@H]([O-])C(=O)[O-].[K+].[K+].[Sb+3].[Sb+3]`, the Potency entry in experiment [1], in experiment [15], in [3], in [16], in experiment [8] and in experiment [9] was “inactive” in each case. Moreover, the Potency result in [10], in experiment [11], in [18], in experiment [19], in experiment [12] and in experiment [20] was “inactive” each time. Moreover, the Potency result in experiment [13] and in experiment [14] was “inactive” each time. Moreover, the values for the Potency in [2] and in experiment [6] were 61.4 µM (active) and 36.5 µM (active), respectively.

Regarding `COC(=O)C1=CCCN(C)C1`, the Potency entry in experiment [1], in experiment [2], in [15], in experiment [3], in experiment [17] and in experiment [8] was “inactive” in each case. The Potency entry in experiment [9], in experiment [18], in [19], in experiment [12], in experiment [20] and in [13] was “inactive” each time. The Potency entry in experiment [14] is “inactive”.

Regarding `CC(C)(C)C(O)C(Oc1ccc(Cl)cc1)n1cncn1` (stereo not drawn), the Potency entry in experiment [1], in experiment [3], in experiment [5], in experiment [6], in [7] and in experiment [9] was “inactive” each time. Also, the Potency result in [18] and in experiment [14] was “inactive” in each case. Besides, the Potency in [2] was 68.6 µM (active).

On to `CC(CC(C(N)=O)(c1ccccc1)c1ccccc1)N(C)C` (stereo not drawn), for which the Potency result in experiment [1], in [2], in experiment [15], in experiment [4], in experiment [5] and in experiment [16] was “inactive” throughout. The Potency entry in experiment [7], in [8], in experiment [11], in experiment [18], in experiment [19] and in [20] was “inactive” throughout. Moreover, the Potency entry in [13] and in [14] was “inactive” each time. Moreover, the Potency in experiment [10] is 0.0082 µM (active).

For the molecule `CCCCOP(=O)(O)OCCCC`, the Potency result in experiment [1], in [2], in [15], in experiment [6], in experiment [16] and in experiment [17] was “inactive” each time. Besides, the Potency result in experiment [8], in experiment [9], in experiment [10], in [11], in experiment [18] and in experiment [19] was “inactive” throughout. Also, the Potency result in experiment [12], in experiment [20], in [13] and in experiment [14] was “inactive” each time.
